Outcome and AC50 data for 40 compounds are collected here from PubChem BioAssay (EPA / NIEHS).

SMILES strings stand for the structures. Results filed as inconclusive are left out. The source made the active and inactive calls. How the source made its calls: active means hit-call score of the fitted dose curve at least 0.9, where 1 is the maximum; inconclusive means response in the unintended direction; inactive means score below 0.9.

Test [1] can be described thus: ACEA_AR_agonist_AUC_viability: ACEA Biosciences xCELLigence Real-Time Cell Analysis on Androgen Receptor Agonism for Viability (AID 2283775).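 On AC50: viability read 80 hours after compound addition.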 An outline of the steps: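 22Rv1 cells; impedance growth kinetics; 8-pt 1:4 dilutions from 100 uM top final, ≤0.5% DMSO; n = 2; 80 h read; AUC viability, loss-of-signal vs DMSO.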
Test [2] is described as follows: ACEA_ER_AUC_viability: ACEA Biosciences xCELLigence Real-Time Cell Analysis on Estrogen Receptor Agonism for Viability (AID 2283782).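 Further: hit means loss of impedance signal meaning reduced cell growth or viability.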 An outline of the steps: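 Viability endpoint: reduced impedance area under the curve relative to DMSO, recorded by real-time electrode sensing over ~80 h of continuous exposure. Duplicate plates of T47D in hormone-depleted medium; eight concentrations, 1:4 dilutions, 100 uM maximum.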

A short description of test [3]: ACEA_AR_antagonist_AUC_viability: ACEA Biosciences xCELLigence Real-Time Cell Analysis on Androgen Receptor Antagonism for Viability (AID 2283776).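 Further: 22Rv1 human prostate cancer cells growing on impedance electrode plates; hits lower the growth signal relative to DMSO meaning cytotoxicity.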 An outline of the steps: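 Impedance read-out (RT-CES): area under growth curve at 80 h post-dose, loss of signal scored vs DMSO baseline. 22Rv1 cells; 8-pt 1:4 series, top 100 uM final, ≤0.5% DMSO; biological duplicate.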

Test [4] is described as follows: STM_H9_NormalizedViability: Cytotoxicity Assessment at 120 hours in the Stemina devTOX quickPredict H9 human embryonic stem cell (hESC)-based Assay (AID 2283784). Put shortly:
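Viability of the cell layer was taken from live-cell protease cleavage of a fluorogenic substrate after compound exposure of undifferentiated H9 stem cells, with replenishment each 24h. Fluorescence was normalized to vehicle (0.1% DMSO).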

Test [5] has as its target AR (gene 367) (UniProt P10275). Nature of the test: ACEA_AR_agonist_80hr: ACEA Biosciences xCELLigence Real-Time Cell Analysis on Androgen Receptor Agonism for Proliferation (AID 2283783).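 Further: hits increase impedance growth signal above DMSO baseline.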 An outline of the steps: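 Eight concentrations, 1:4 serial dilution from a 100 uM final top, in biological duplicate. Impedance-based real-time growth of 22Rv1 cells after overnight baseline, recorded hourly and read at 80 hours. Controls: testosterone, MG132, assay media.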

Test [6] addresses AR (gene 367) (UniProt P10275). Briefly: ACEA_AR_antagonist_80hr: ACEA Biosciences xCELLigence Real-Time Cell Analysis on Androgen Receptor Antagonism for Proliferation (AID 2283787).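 Further: 22Rv1 human prostate cancer cells with growth followed by electrical impedance; hits lower the impedance growth signal relative to DMSO.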 Put shortly:
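Impedance-based real-time growth of 22Rv1 prostate cells, read 80 h after dosing. Eight concentrations, 1:4 series, top 100 uM final (0.5% DMSO), n = 2; signal decrease scored against DMSO.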

Chain of AR (gene 367) (P10275 whole entry, looked up): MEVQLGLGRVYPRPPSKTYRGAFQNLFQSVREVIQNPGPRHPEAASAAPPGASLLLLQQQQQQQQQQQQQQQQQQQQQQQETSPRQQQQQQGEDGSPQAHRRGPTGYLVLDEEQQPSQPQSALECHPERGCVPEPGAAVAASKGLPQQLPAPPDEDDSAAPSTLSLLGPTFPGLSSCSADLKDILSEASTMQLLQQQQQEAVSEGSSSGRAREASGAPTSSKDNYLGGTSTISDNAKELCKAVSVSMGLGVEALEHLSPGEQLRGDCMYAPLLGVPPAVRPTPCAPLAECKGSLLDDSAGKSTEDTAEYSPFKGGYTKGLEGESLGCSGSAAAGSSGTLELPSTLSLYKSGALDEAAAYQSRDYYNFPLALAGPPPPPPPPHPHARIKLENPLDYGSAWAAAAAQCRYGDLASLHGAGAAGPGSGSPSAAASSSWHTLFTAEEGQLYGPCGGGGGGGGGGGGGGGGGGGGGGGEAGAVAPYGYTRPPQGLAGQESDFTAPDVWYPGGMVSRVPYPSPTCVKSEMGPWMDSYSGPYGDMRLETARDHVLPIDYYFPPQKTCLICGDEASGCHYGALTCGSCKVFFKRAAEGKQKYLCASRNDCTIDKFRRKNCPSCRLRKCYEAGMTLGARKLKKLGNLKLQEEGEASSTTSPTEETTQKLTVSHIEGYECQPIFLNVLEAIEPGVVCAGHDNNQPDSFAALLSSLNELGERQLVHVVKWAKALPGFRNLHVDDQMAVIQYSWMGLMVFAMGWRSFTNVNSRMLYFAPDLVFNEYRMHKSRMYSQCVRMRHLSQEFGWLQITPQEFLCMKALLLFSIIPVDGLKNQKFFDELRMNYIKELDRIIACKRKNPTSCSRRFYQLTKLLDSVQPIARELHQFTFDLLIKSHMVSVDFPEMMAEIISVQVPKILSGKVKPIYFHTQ

Consider `Fc1ccc(Br)cc1`, for which the compound was classed as inactive in test [1] and in test [2].
Turning to `CCN1CN(CC)CN(CC)C1`, the result in test [1] and in test [3] was inactive. Besides, the AC50 in test [2] is 66.4 µM (active).
As for `CC(C)c1ccc(O)c(C(C)C)c1`, in test [1], the compound was called inactive. For the same compound, the AC50 in test [2] was 79.4 µM (active).
Consider `c1ccc(Nc2cccc3ccccc23)cc1`, for which the compound was called inactive in test [1]. In addition, the AC50 in test [3] is 2.4 µM (active); in test [2], 81.4 µM (active).
`CN(C)c1ccc2nc3ccc(=[N+](C)C)cc-3sc2c1`: the AC50 is 20.4 µM (active) in test [1], 9.9 µM (active) in test [3], 16.5 µM (active) in test [2] and 4.5 µM (active) in test [4].
Take `O=C(O)CCC(=O)O`: the compound was classed as inactive in test [1] and in test [2].
`Oc1ccc(-c2ccccc2)c(Cl)c1`: the outcome in test [1] and in test [5] was inactive. Moreover, the figures for the AC50 in test [3], in test [2] and in test [6] were 0.598 µM (active), 82.6 µM (active) and 0.56 µM (active), respectively.
For `CCc1cccc(C)c1N`, the call in test [1], in test [3] and in test [6] was inactive.
As for `CCOC(=O)C1=NOC(c2ccccc2)(c2ccccc2)C1`, the compound was called inactive in test [3] and in test [2].
`CN(C)Cc1cc(CN(C)C)c(O)c(CN(C)C)c1`: the AC50 in test [1] was 4.16 µM (active). In test [5], the compound was called inactive.
Turning to `CCCCC(CC)COC(=O)/C=C/c1ccc(OC)cc1` (stereo not drawn), the compound was classed as inactive in test [1]. The AC50 in test [2] is 40.1 µM (active).
Take `CCCCCCCCCC(C)=O`: the compound was classed as inactive in test [1], in test [3], in test [2] and in test [6].
`CCCCCCOC(=O)CCCCC(=O)OCCCCCC`: the compound was classed as inactive in test [3].
As for `C=C1C[C@H]2[C@@H]3C=C(C)C4=CC(=O)CC[C@]4(C)[C@H]3CC[C@]2(C)[C@@]1(OC(C)=O)C(C)=O`, the result in test [1], in test [3] and in test [5] was inactive. Moreover, the AC50 in test [6] was 0.152 µM (active).
Take `O=C(O)C1CCC(C(=O)O)CC1` (stereo not drawn): the call in test [1] and in test [2] was inactive.
Regarding `CCC(C)(O)CCCC(C)C` (stereo not drawn), the call in test [1], in test [3] and in test [2] was inactive.
`COc1ccc(C(=O)c2ccccc2)c(O)c1`: the call in test [1], in test [3], in test [4] and in test [6] was inactive.
On to `O=C(OCc1ccccc1)c1ccc(O)cc1`, for which, in test [1], the compound was classed as inactive. Further, in test [2], the AC50 was 82.6 µM (active).
For `CCCCCCCCCCCCCCCCCCOS(=O)(=O)O`, in that order: “inactive” and 75.4 µM (active).
`CCCCNS(=O)(=O)c1ccccc1`: the result in test [1], in test [3] and in test [2] was inactive.
On to `CCCCCCCCCCCCCC(=O)OC(C)C`, for which the call in test [1], in test [3], in test [2] and in test [6] was inactive.
Take `CC(C)COC(=O)CC(C(=O)OCC(C)C)S(=O)(=O)O` (stereo not drawn): the call in test [1] and in test [2] was inactive.
On to `CC(C)=CCCC(C)=CC#N`, for which the call in test [3] was inactive.
`C[Si](C)(C)N[Si](C)(C)C`: the result in test [1], in test [3] and in test [2] was inactive.
Take `CCC[Si](OC)(OC)OC`: the compound was classed as inactive in test [1], in test [3] and in test [5].
Take `CC(=O)OCc1ccccc1`: the outcome in test [1], in test [3], in test [2] and in test [6] was inactive.
As to `CO[Si](C)(C)OC`, the result in test [1], in test [3] and in test [2] was inactive.
On to `C=C(C)C1CC=C(C)CC1` (stereo not drawn), for which the compound was classed as inactive in test [1] and in test [2].
On to `CCCC=C(C=O)CC`, for which the compound was called inactive in test [1] and in test [2].
Consider `O=C(Oc1ccccc1)c1ccccc1O`, for which the compound was called inactive in test [1] and in test [2].
Regarding `CCCCC/C=C\C/C=C\CCCCCCCC(=O)O`, the compound was called inactive in test [1] and in test [3]. Moreover, the AC50 in test [2] is 81.4 µM (active).
With `Cc1c(C(=O)c2c[nH]n(C)c2=O)ccc(S(C)(=O)=O)c1C1=NOCC1`, the result in test [1], in test [3] and in test [6] was inactive.
In the case of `CC(=O)OC1CCCCC1C(C)(C)C` (stereo not drawn), the outcome in test [1], in test [3] and in test [6] was inactive.
With `N#Cc1ccc(C(c2ccc(C#N)cc2)n2cncn2)cc1`, in test [1], the AC50 was 4.94 µM (active). Also, the result in test [2] and in test [6] was inactive.
In the case of `CCCCC(C=O)CC` (stereo not drawn), the result in test [1] and in test [2] was inactive.
Turning to `C=C[Si](OCCOC)(OCCOC)OCCOC`, the compound was classed as inactive in test [1] and in test [2].
`CCCCCCCO`: the compound was classed as inactive in test [3].
Turning to `CC1(C)[C@@H]2CC[C@@]1(C)C(=O)C2`, the outcome in test [1], in test [3] and in test [2] was inactive.
Regarding `CC(CCC(=O)O)(c1ccc(O)cc1)c1ccc(O)cc1`, the AC50 in test [4] was 0.0494 µM (active).
For `Oc1ccccc1Cc1ccccc1O`, in test [4], the result was inactive.

The AC50 is the concentration giving half of the maximal activity seen.
